# Chronic BCR inh: inhibitors of chronic active B-cell receptor signaling. ABC-DLBCL IkBa-CBG/CBR reporter, luminescence ratio, 4 h. Potency, µM (titrated, usually from 46.1 µM), for inactives: at the top dose activity change, negative = inhibition, hits mostly inhibitors. hit rate 0.05% among 340,000. AID 493014; active = well fitted inhibition curve with a large enough effect in the signal ratio, with a control signal flat, not every such curve was filed as active; inconclusive = small, poorly fitted or top-dose-only effect, or effect the other way, or a change in a side signal; the % refers to the signal ratio;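 note: potency is the fitted concentration of half-maximal effect; plate controls were basal doxycycline-induced cells for no effect and cells given 10 µM MG132 for full effect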
#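 Concentration-response series (up to 46 uM) were applied to TMD8 dual-reporter cells for 4 h at 37C with doxycycline. Green/red ratio, after filter-overlap correction, defined %Activity; red signal alone was normalised to basal cells and zero luminescence.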
# DRD3 agonist: D3 dopamine receptor (human) agonism; hit rate 0.58% among 410,000; D3R DiscoveRx beta-arrestin cells, luminescence, 90 min; max activation, %; P35462; AID 652048; in the data active = max activation above about 30%; note: 0% is about no effect
# Target sequence (P35462 whole entry, looked up): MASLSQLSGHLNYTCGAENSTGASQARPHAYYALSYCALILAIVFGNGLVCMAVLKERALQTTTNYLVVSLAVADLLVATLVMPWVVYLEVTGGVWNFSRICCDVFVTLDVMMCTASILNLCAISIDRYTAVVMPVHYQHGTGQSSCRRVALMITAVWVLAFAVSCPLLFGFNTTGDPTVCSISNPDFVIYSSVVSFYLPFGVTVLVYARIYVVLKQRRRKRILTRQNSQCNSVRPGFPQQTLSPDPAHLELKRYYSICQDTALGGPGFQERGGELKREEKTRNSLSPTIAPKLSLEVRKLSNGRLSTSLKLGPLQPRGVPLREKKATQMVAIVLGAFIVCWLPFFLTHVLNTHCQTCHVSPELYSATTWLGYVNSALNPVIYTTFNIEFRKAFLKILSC
#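 Cells at 1500/well, incubated overnight, then treated with pinned compounds (dopamine as control) for 90 min at 37 degrees C. DiscoveRx reagent added for 30 - 60 minutes at room temperature; luminescence read.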
# D1 PAM: potentiators of human D1 dopamine receptor; P21728; HEK293 TREx D1 cells, calcium flux, dopamine EC20 potentiation; potentiation, % at 10 µM; hit rate 0.036% among 360,000; in the data active = potentiation above about 30%; note: 0% is about no effect
# D1 antag: human D1 dopamine receptor antagonism | HEK293 TREx D1 cells, calcium flux, dopamine EC80; hits give low values | hit rate 3.2% among 360,000 | activity change, negative = inhibition, % at 10 µM; in the data active = activity change below about -30%; note: % is set by controls: 0 for no effect and ±100 for the full control effect
#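 Allosteric or orthosteric antagonism assessed as attenuation of the calcium response to EC80 dopamine, added 180 s after compound, in induced HEK293 Trex D1 cells loaded with no-wash calcium dye.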
# DRD3 antagonist: D3 dopamine receptor (human) antagonism. hit rate 2.5% among 360,000. P35462. max response, negative = inhibition, %. D3R cells, DiscoveRx beta-arrestin luminescence, antagonist mode; hits give low values; in the data active = max response below about -50%; inconclusive = no clear call, values can overlap the other calls; note: % is set by controls: 0 for no effect and ±100 for the full control effect
#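 Cells expressing the human receptor were seeded at 1500 cells/well, incubated overnight at 37 degrees C in 5% CO2, then exposed to library compounds with dopamine controls for 90 minutes at 37 degrees C before luminescent detection.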
# D1 ag: activates the human D1 dopamine receptor | HEK293 T-REx D1 cells, calcium flux, agonist mode | activation, % at 2 µM | AID 504660 | hit rate 1% among 360,000; in the data active = activation above about 30%; note: 0% is about no effect
#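 Agonism was scored from calcium flux recorded over 180 s (1 read/s) after pintool compound addition, following a 10-cycle baseline. Cells were inducible force-coupled HEK293 TREx D1, plated overnight at 30 C and loaded with no-wash calcium dye.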
# An asterisk follows results filed as active; u = inconclusive; x = not tested or not shown. A selection: hits, their analogues and other compounds. The true share with any hit is near 6%.
SMILES,Chronic BCR inh,DRD3 agonist,D1 PAM,D1 antag,DRD3 antagonist,D1 ag
CCCCCCCCN1C(=O)[C@H](CC(=O)NCc2cccc3ccccc23)C[C@@]2(C(=O)OC)CC(C)(C)CC=C12,x,3.2,x,x,8.6,x
C=CCn1c(COc2ccccc2F)nnc1SCC(=O)c1c[nH]c2ccccc12,u,-13.2,-5.0,-34.9*,1.1,4.7
O=C(N[C@@H]1CCC(=O)N(CC[C@H](Sc2ccccc2)c2ccccc2)CC1)OCc1ccccc1,2.1%,-49.5,-2.8,10.2,-91.6*,9.5
Cc1ccc(C)c(Cn2c(=O)cc(C)c3c(C)nn(C)c32)c1,x,13.4,-3.9,-9.0,x,11.1
COc1cccc(CNS(=O)(=O)c2cc3c(cc2C)NC(=O)CO3)c1,-12.7%,2.8,-9.8,-32.4*,15.7,5.7
CCOC(=O)CN(C(=O)CSc1nnc2c(n1)[nH]c1ccc(F)cc12)c1ccccc1,u,-9.9,-8.9,-3.2,-59.9*,0.4
CCN(CCCC(=O)c1ccc(F)cc1)CCc1ccccc1,8.3%,32.4*,-5.2,-35.6*,-28.4,16.1
CC(C)(C)c1ccc(/C=N/N2CCN(c3ccccn3)CC2)cc1,u,30.3*,-1.2,21.2,-5.7,1.5
Cc1onc(-c2ccccc2)c1C(=O)N1CCCC1,-0.6%,10.2,-9.6,-37.1*,-0.9,2.8
CC(C)c1ccccc1NC(=S)NC1CCN(Cc2ccccc2)CC1,0.2%,-39.6,-3.6,7.7,-79.5*,9.7
C[C@H](NC(=O)c1nc[nH]c1C(=O)NC(c1ccccc1)c1ccccc1)C(=O)OC(C)(C)C,u,0.0,-2.4,1.6,-56.3*,14.4
CC[C@H](C)NC(=O)CCCCCn1c(=S)[nH]c2c([nH]c3ccc(OC)cc32)c1=O,-3.8%,3.3,-4.4,-6.0,-6.5,-0.6
CCN1C(=O)c2cccc3c(N)ccc(c23)C1=O,-0.7%,3.7,3.8,-22.5,22.9,231.3*
COc1ccccc1/C=C/C(=O)OCC(=O)Nc1ccccc1Sc1ccccc1,-9.3%,-0.8,0.7,-16.1,7.9,50.2*
CC(/C=N/NC(=O)c1ccccc1C)=C\c1ccccc1,x,-16.4,x,x,1.2,x
CC(=O)c1cc(C)ccc1OC(=O)CCN1C(=O)C2C3c4ccccc4C(c4ccccc43)C2C1=O (centres undefined),-0.1%,37.8*,3.7,12.2,8.4,-0.1
O=C(O)CCCCCNC(=O)CCn1nnc2ccccc2c1=O,2.3%,1.1,0.5,-14.1,-51.6*,4.4
COc1ccc(C(=O)NC2CC3CCCC(C2)N3Cc2ccccc2)cc1OC (centres undefined),5.7%,-24.9,-2.4,-33.0*,-94.0*,1.9
O=C(Nc1ccc([N+](=O)[O-])cc1)Nc1ccc(OC(F)F)c(Cl)c1,u,-2.4,-16.8,-49.4*,3.5,25.0
CCOC(=O)c1sc2ncc([N+](=O)[O-])cc2c1N,12.9%,3.4,-0.3,1.6,17.6,2.7
CC(=O)c1ccc(NC(=O)C2CCC(CNS(=O)(=O)c3ccc4c(c3)CCCC(=O)N4)CC2)cc1 (centres undefined),x,15.7,1.6,-7.5,x,1.8
CCC(CC)C(=O)Nc1nnc(SCc2cc(=O)n3cccc(C)c3n2)s1,x,62.4*,6.8,5.4,x,1.7
COC(=O)[C@@]1(Cc2ccc(F)cc2)[C@H]2c3cc(C(=O)N(C)C)n(Cc4nc5ccccc5[nH]4)c3C[C@H]2CN1C(=O)c1ccccc1,-2.5%,-65.6,0.8,-5.9,-67.6*,10.3
Cc1c(NC(=O)/C(C#N)=C/c2ccc(-c3cccc(Cl)c3)o2)c(=O)n(-c2ccccc2)n1C,u,-5.3,-10.1,-37.8*,-12.0,-0.5
COc1cc(-c2cnc3c(NC(C)=O)cc(-c4ccccc4CN(C)C)cn23)cc(OC)c1OC,x,-6.9,x,x,0.0,x
SMILES,Chronic BCR inh,DRD3 agonist,D1 PAM,D1 antag,DRD3 antagonist,D1 ag
Cc1ccc(C2CCN(C(=O)Nc3ccc(Cl)cc3)C2)cc1 (centres undefined),6.5%,4.7,-7.2,-24.3,x,4.8
COc1ccc([N+](=O)[O-])c(S(=O)(=O)c2ccccc2)n1,u,-44.8,-3.2,7.7,-75.6*,2.4
COc1ccc(N2CCN(CCNC(=O)Nc3ccc(C)c(Cl)c3)CC2)cc1,-2.5%,-3.6,0.4,-12.1,u,30.6*
Cc1c(C2=CCN(S(=O)(=O)c3ccc(CC(C)C)cc3)CC2)c2ccccc2n1CC(=O)N1CCCC1,x,-23.2,-0.7,24.0,x,37.8*
CCC(=O)OCc1c(C(F)(F)F)nn(C)c1Sc1ccc(Cl)cc1,u,-0.8,-1.8,-33.1*,u,18.6
CCCCCn1c(=O)[nH]c2cc(C(=O)NCc3ccccn3)ccc2c1=O,2.8%,0.8,-3.6,-8.9,-3.9,2.3
CN(C)c1ccc(P(=O)(OCc2ccccc2)C(O)c2cccnc2)cc1 (centres undefined),1.6%,2.1,-6.1,11.2,-10.8,7.0
COc1ccccc1C(=O)N1CCN(C(=O)[C@H]2O[C@@H](n3ccc(N)nc3=O)[C@H](O)[C@@H]2O)CC1,x,7.4,x,x,5.9,x
O=C(OCn1ncc(Cl)c(Cl)c1=O)c1cccc(C(F)(F)F)c1,u,-5.8,-9.1,-35.6*,-70.6*,16.6
COc1ccc(-c2nc3scc(CCNS(=O)(=O)c4c(C)noc4C)n3n2)cc1OC,u,-16.0,1.1,x,x,-3.8
O=C(CN1CCN(c2cccc(C(F)(F)F)c2)CC1)Nc1cccc(C(F)(F)F)c1,-20.7%,-7.8,-4.3,-7.7,u,0.4
CCN(C(=O)c1cc2c(s1)-c1ccccc1S(=O)(=O)C2)c1cc(OC)ccc1OC,u,-0.6,6.3,-0.6,23.5,4.7
CCN(Cc1ccccc1)S(=O)(=O)c1cc(C(=O)Nc2cc(Cl)cc(Cl)c2)ccc1F,16.2%,0.4,1.9,2.4,x,3.3
O=C1CN(C(=O)COC(=O)c2ccc(Cl)cc2)c2ccccc2N1,u,5.9,-1.6,-11.1,5.6,7.7
CC1=CC(=NOS(=O)(=O)c2ccc(C)cc2)CC(C)(C)C1,x,-5.4,x,x,0.0,x
COc1ccc(CC(=O)c2ccc(OC)c(OC)c2C)cc1OC,-8.4%,10.9,-0.2,-34.2*,20.2,17.7
COc1ccccc1OCCCC(=O)Nc1nccs1,u,1.9,7.2,-2.0,-10.5,0.1
CCCCn1nnnc1C1(C)CCC(=O)N1CCOC (centres undefined),x,0.5,x,x,13.9,x
CCCNC(=O)CCCN1C(=O)CCn2nc(-c3cccn3C)cc21,x,4.3,-0.7,1.8,x,-1.9
CC(C)CC1=NN2C(=N)/C(=C\c3coc4ccccc4c3=O)C(=O)N=C2S1,14.6%,0.7,-4.5,0.9,3.4,61.2*
COc1ccccc1NC(=S)NC(=O)CCc1ccccc1,0.8%,1.5,-5.4,-11.0,-13.6,6.2
